Bioassay records (PubChem)
Only some compounds are listed: those with a hit (about 12% of all), similar ones and a draw of the others.
JMJD2A Tudor inh = qHTS Assay for Inhibitors of JMJD2A-Tudor Domain | AlphaScreen JMJD2A-Tudor / H3K4me3 peptide binding | Potency, µM (doses to about 114 µM), usual class: inhibitors | hit rate 4.4% among 390,000; note: nearly all actives have a fitted effect of over 50% in size
PLK1 PBD inh = qHTS for Inhibitors of PLK1-PDB (polo-like kinase 1 - polo-box domain): Primary Screen; Plk1 PBD binding of FITC phosphopeptide, fluorescence polarization; Potency, µM, actives largely listed as inhibitors; hit rate 2.8% among 360,000; AID 720504, 2013; note: series mostly up to about 57 µM; nearly all actives have a fitted effect of over 65% in size
PI5P4Ka inh = qHTS for Inhibitors of phosphatidylinositol 5-phosphate 4-kinase (PI5P4K); Phosphatidylinositol 5-phosphate 4-kinase type-2 alpha (Homo sapiens), P48426; PI5P4Kalpha enzyme, ADP-Glo luminescence, 60 min; stronger effect = lower value; max response, %; hit rate 1.2% among 330,000; AID 652105, 2013; active = max response of -50% or lower; inconclusive = between -30% and -50%; inactive = -30% or higher; note: value at the top dose of about 77 µM
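Human PI5P4Kalpha with substrate in 0.038 M HEPES pH 7.4, 0.28 mM EGTA, 0.1% CHAPS, 5% DMSO; reaction started with 5 microM ATP (final), 60 min at room temperature. ADP formed read by ADP-Glo luminescence.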
G9a block = qHTS Assay for Inhibitors of Histone Lysine Methyltransferase G9a; Histone-lysine N-methyltransferase EHMT2 (Homo sapiens), Q96KQ7; G9a H3K9 monomethylation, AlphaScreen, 2 h; Potency, µM (titrated, usually from 102 µM), hits mostly inhibitors; hit rate 8.8% among 350,000; note: nearly all actives have a fitted effect of over 75% in size
Target sequence (Q96KQ7 913-1193 limits assumed): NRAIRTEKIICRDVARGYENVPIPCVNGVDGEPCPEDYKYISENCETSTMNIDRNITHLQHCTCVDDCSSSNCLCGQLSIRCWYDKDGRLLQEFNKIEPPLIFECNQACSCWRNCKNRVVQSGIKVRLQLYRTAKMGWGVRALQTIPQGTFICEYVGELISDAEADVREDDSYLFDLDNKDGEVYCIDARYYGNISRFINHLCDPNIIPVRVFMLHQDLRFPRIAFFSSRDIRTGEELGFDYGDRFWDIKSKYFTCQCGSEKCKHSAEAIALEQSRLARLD
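Readings reflect AlphaScreen signal from monomethyl-H3K9 antibody detection. HMT at 20 nM; substrate b-H3K9 500 nM; cofactor SAM 20 uM; 2 h RT reaction; compounds tested as titrations in qHTS with 15 min preincubation.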
HP1b chromo inh = HTS for Inhibitors of HP1-beta Chromodomain Interactions with Methylated Histone Tails | AlphaScreen HP1-beta / biotin-H3K9me3 peptide binding | Potency, µM (series often up to 114 µM), usual class: inhibitors | hit rate 0.56% among 390,000; note: nearly all actives have a fitted effect of over 70% in size
Target sequence (P83916 whole entry, looked up): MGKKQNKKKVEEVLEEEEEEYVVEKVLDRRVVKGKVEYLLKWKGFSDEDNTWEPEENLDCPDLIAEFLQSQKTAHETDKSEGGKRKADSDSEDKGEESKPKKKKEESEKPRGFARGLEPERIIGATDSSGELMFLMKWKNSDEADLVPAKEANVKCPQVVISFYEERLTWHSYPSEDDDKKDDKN
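HP1-beta protein (50 nM final) preincubated 30 min at room temperature with biotinylated H3(1-18)K9me3 peptide (50 nM) in PBS pH 7.4, 0.01% Tween-20, then compound added for 30 min. AlphaScreen streptavidin donor/nickel chelate acceptor beads (10 ug/mL final), 30 min dark, luminescence read.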
BAZ2B inh = qHTS Assay for Inhibitors of BAZ2B | hit rate 4.4% among 360,000 | Bromodomain adjacent to zinc finger domain protein 2B (Homo sapiens), Q9UIF8 | Potency, µM (titrated, usually from 114 µM), actives largely listed as inhibitors | AlphaScreen BAZ2B-H3K14Ac peptide displacement; note: nearly all actives have a fitted effect of over 60% in size
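Protein-peptide AlphaScreen: BAZ2B 50 nM, b-H3K14Ac 50 nM, 1x PBS pH 7.4 + 0.01% Tween-20. Preincubation 30 min RT; cpd 30 min RT (top 110 uM); beads 20 min RT, light-protected.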
A number is an active result; - = inactive; ? = inconclusive; . = no result shown; [ ] = dose if it differs, or a comment. Unless noted, calls come from the whole dose curve; as a rule, active = well fitted curve in the direction sought with a large enough effect; inconclusive = small, poorly fitted or top-dose-only effect, or another doubt; inactive = no such curve, though single readings can be large; an effect the other way counts as inactive or inconclusive.

SMILES	JMJD2A Tudor inh	PLK1 PBD inh	PI5P4Ka inh	G9a block	HP1b chromo inh	BAZ2B inh
Cc1cc(=O)n2[nH]c(-c3ccc(F)cc3)cc2n1	-	-	-	-	-	-
CC1CCc2[nH]c3ccc(C(=O)N4CCCC(C(F)(F)F)C4)cc3c2C1 (stereo not drawn)	?	-	-	35µM	-	32µM
O=C(c1ccccc1)c1ccc(O)c(O)c1O	25µM	-	-91	.	?	.
COC(=O)c1[nH]c2cc(OC)c(OC)cc2c1NC(=O)CN1C[C@H]2C[C@@H](C1)c1cccc(=O)n1C2	-	-	-	-[0.501 µM]	-	-
c1ccc(COc2ccc(OCCCn3cncn3)cc2)cc1	-	-	-	-	-	-
CC1(C(=O)Nc2cccc(OC(F)(F)F)c2)Cc2c(-c3ccc4c(c3)OCO4)ccnc2O1 (stereo not drawn)	.	-	-	.	.	.
CCOC(=O)/C=C/C(=O)N1CCN(C(=O)/C=C/C(=O)OCC)CC1	-	-	-	56.2µM	-	-
Cc1noc(NS(=O)(=O)c2ccc(N/C=C\C(=O)c3ccc(F)cc3)cc2)c1C	-	-	-	.	-	?
O=[N+]([O-])c1ccccc1/C=C/CN1CCSCC1	13µM	-	-	.	?	50µM
Cc1ccc(S(=O)(=O)Nc2ccc(Cl)cc2O)cc1	.	-	-	.	.	.
Cc1ccc(/C(O)=C2\C(=O)C(=O)N(Cc3cccnc3)C2c2ccccc2[N+](=O)[O-])cc1 (stereo not drawn)	-	-	-	56µM	-	-
O=C1C(Cc2ccccc2)C(c2ccccc2)N1c1ccccc1 (stereo not drawn)	-	-	-	-[12.7 µM]	-	-
O=C1c2ccccc2C(=O)c2c([N+](=O)[O-])ccc(O)c21	?	-	?	-	-	?
O=C(COC(=O)c1cc([N+](=O)[O-])ccc1N1CCOCC1)Nc1ncc(Cl)cc1Cl	?	-	-	-[12.7 µM]	-	45µM
C/C=C/COc1nc2c(c(=O)n(C)c(=O)n2C)n1C	-[11.4 µM]	2.99µM	?	-	?	-
COC(=O)c1cc(NS(=O)(=O)c2cc(Br)cc3c2N(C(C)=O)CC3)cc(C(=O)OC)c1	-	.	.	-	-	71µM
O=C(O)c1cccc(S(=O)(=O)NCCc2ccccc2)c1	-[11.4 µM]	30µM	-	-	-	-
Cc1cc(F)ccc1Nc1nc2ccc(Cl)cc2n2cnnc12	-	.	.	-	-	-
O=C(O)CCCCCN1C(=O)/C(=C/c2ccncc2)SC1=S	-	-	-	79µM	-	-
COc1ccc(OC)c(Nc2ncnc3c2nc2n3CCCC2)c1	-	.	.	-	-	-
COc1ccc(-c2cn(/N=C/c3ccc(Cl)cc3Cl)c(N)n2)cc1	-	-	.	35.5µM	-	-
CC(=O)c1ccc2noc(-c3ccccc3)c2c1	-	-	-	.	-	-
CCOC(=O)c1c(NC(=O)c2ccccc2C)sc2c1CC(C)(C)OC2	-	21µM	-	?	-	-
CN(C)CCCNC(=O)/C(=N\O)c1ccccc1	-	-	-	56.2µM	-	-
O=C(O)c1ccccc1C(=O)Nc1ccccc1NC(=O)c1ccccc1C(=O)O	-	-	-	.	-	.
SMILES	JMJD2A Tudor inh	PLK1 PBD inh	PI5P4Ka inh	G9a block	HP1b chromo inh	BAZ2B inh
CCOC(=O)c1cnc2ccc(C)cc2c1Nc1ccc(N2CCOCC2)cc1	28.2µM	-	-	39.8µM	22.4µM	35.5µM
COc1cccc(OC)c1C(=O)NC(C)CCc1ccccc1 (stereo not drawn)	-	-	-	-[0.501 µM]	-	-
CCOC(=O)Cn1nnc(-c2ccccc2)n1	?	-	-	-	-	-
C[C@@H]1CN([C@@H](C)CO)C(=O)c2cc(C3=CCCCC3)cnc2O[C@H]1CN(C)C(=O)Nc1cccc(F)c1	.	-	-	.	.	.
CC(O)CSc1nc2c(c(=O)[nH]c(=O)n2C)n1CC(O)COc1ccccc1 (stereo not drawn)	-	26.7µM	-	11.2µM	-	-
Cc1ccccc1-c1cnc(C(O)c2cccc(C)c2C)[nH]1 (stereo not drawn)	.	-	-	.	.	.
N#CC1(NC(=O)COC(=O)c2nc(Cl)c(Cl)c(N)c2Cl)CCCCC1	-	-	-	?	-	-
Cc1ccsc1CN1CCN(c2ccccn2)CC1	1.8µM	-	.	?	-	50µM
CCn1c2ccccc2c2cc(NC(=O)CSc3nnc(C4CC4)n3Cc3ccco3)ccc21	-	-	-	10µM	-	-
COc1cc(OC)cc(C(=O)NCc2n[nH]c(=S)n2-c2ccccc2)c1	7.9µM	-	.	-[0.0925 µM]	-	-
CC(C)CN(C(=O)CCCc1nc2ccccc2c(=O)[nH]1)c1c(N)n(Cc2ccccc2)c(=O)[nH]c1=O	-	-	-	40µM	-	-
O=C(CSc1nc2ncc(Cl)cc2[nH]1)c1ccc2c(c1)OCO2	-	-	-	?	-	-
Cc1nc(Nc2ccccc2)sc1C(=O)Nc1ccccc1	-	-	-	.	-	-
CC(C)n1c(O)c(N=NC(=O)c2ccccc2NS(=O)(=O)c2cccs2)c2ccccc21	14µM	17µM	-	-	-	?
O=C(COC(=O)c1cccc([N+](=O)[O-])c1)NCC1CCCO1 (stereo not drawn)	-	27µM	-	-	-	-
Cc1onc(-c2c(F)cccc2Cl)c1C(=O)NCc1ccco1	-	-	-	-	-	-
Cc1ccc(C(=O)n2c(=S)nc3ccccn32)cc1	.	.	.	25.1µM	.	-
Cc1ccc(C)c2[nH]c(=O)c(C(c3nnnn3CCc3ccccc3)N3CCOCC3)cc12 (stereo not drawn)	-	-	-	-	-	-
COc1cccc(NC(=O)CN(C)C(=O)c2ccc(N3CCCCC3)c([N+](=O)[O-])c2)c1	?	-	-	-[12.7 µM]	-	?
Cc1ccc2[nH]c(-c3cccc(N)c3)cc2c1	?	-	-	50.1µM	?	50.1µM
COc1ccc(CNC(=O)c2cc(C)nn2-c2ccccc2)cc1	-[11.4 µM]	?	-	-	-	-
CCCCNc1c(-c2ccc(SC(C)CC)cc2)nc2cnccn12 (stereo not drawn)	56µM	-	-	.	-	.
CCc1c(C)nc2[nH]nc(NC(=O)C(F)(F)F)n2c1=O	89µM	-	.	16µM	-	?
Nc1nc(-c2ccccc2)cn1/N=C/c1ccccc1	-	-	-	50.1µM	?	-
Cc1cc(C)nc(NS(=O)(=O)c2ccc(N)cc2)n1	-	-	-	-	-	-
CCOC(=O)c1c(C)oc2c1c(CN1CCN(C(=O)OCC)CC1)c(O)c1ccccc12	?	?	-56	3.2µM	-	?
